Test [1] in a line: NCI Yeast Anticancer Drug Screen. Data for the rad50 strain (AID 155).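 Further: 0% = growth of vehicle-only cultures of the same strain.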 The following applies: S. cerevisiae rad50 strain growth inhibition, stronger effect = higher value. The procedure, abridged:
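Yeast carrying a defined DNA repair defect were exposed to test compounds, and growth was compared with vehicle-treated controls to give percent inhibition.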

A short description of test [2]: NCI Yeast Anticancer Drug Screen. Data for the mec2-1 strain (AID 157). The settings on record: S. cerevisiae mec2-1 strain, stronger effect = higher value. The procedure, abridged: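 Yeast mec2-1 mutant treated with compound. Readout: growth inhibition vs vehicle controls.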
Test [3] is described as follows: NCI Yeast Anticancer Drug Screen. Data for the sgs1 mgt1 strain (AID 161).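 Further: 0% = growth of cultures given vehicle only.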 The following applies: S. cerevisiae sgs1 mgt1 strain, stronger effect = higher value. An outline of the steps:
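Mutant yeast exposed to compound; growth scored against vehicle-only wells.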

Test [4] in a line: NCI Yeast Anticancer Drug Screen. Data for the cln2 rad14 strain (AID 165).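 Further: 0% = growth equal to vehicle treated cultures.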 The settings on record: S. cerevisiae cln2 rad14 strain, stronger effect = higher value. An outline of the steps:
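cln2 rad14 yeast strain; compound exposure; growth inhibition read vs vehicle controls.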

A short description of test [5]: NCI Yeast Anticancer Drug Screen. Data for the bub3 strain (AID 167). The following applies: S. cerevisiae bub3 mutant strain, stronger effect = higher value. An outline of the steps: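 Compounds were applied to a genetically altered yeast strain carrying a cell-cycle control defect. Growth inhibition was scored against vehicle-treated controls.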
A short description of test [6]: NCI Yeast Anticancer Drug Screen. Data for the mlh1 rad18 strain (AID 175). The settings on record: S. cerevisiae mlh1 rad18 strain growth inhibition, stronger effect = higher value. An outline of the steps:
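Yeast w/ defined DNA-repair lesions; compound exposure; growth vs vehicle controls → % inhibition.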

Setting [7] is: at 5.0 µM (retest, dose inferred, filed as 0.5).
[8] abbreviates: at 50.0 µM (retest, dose inferred, filed as 5.0).

This note sets out measurements from PubChem BioAssay (NCI).

This is part of a sample that, as a whole, favours compounds with a hit. Of some 79,000 tested, about 15% had one in any assay. Unmarked numbers belong to inactive results. The source made the active and inactive calls. No stated cut-off is given here; in the data, active means growth inhibition above about 70%; inactive means the rest.

Take `FC(F)(F)C(F)(F)C1(F)C(F)(F)C(F)(F)C(F)(F)C(F)(F)C1(F)F`: the growth inhibition was -1% in test [1] (setting [7]); -2% in test [1] (setting [8]); 99.7% (active) in test [1] (at 50.0 µM); -2% in test [2] (setting [7]); 1% in test [2] (setting [8]); 99.5% (active) in test [2] (at 50.0 µM). Also, the growth inhibition in test [3] (setting [7]) was -1%; in test [3] (setting [8]) it was -3%; in test [3] (at 50.0 µM) it was 99.6% (active); in test [4] (setting [7]) it was 1%; in test [4] (setting [8]) it was -8%; in test [4] (at 50.0 µM) it was 97.2% (active). Moreover, the growth inhibition in test [5] (setting [7]) was 3%; in test [5] (setting [8]), 4%; in test [5] (at 50.0 µM), 99.5% (active); in test [6] (setting [7]), 2%; in test [6] (setting [8]), -2%; in test [6] (at 50.0 µM), 99.2% (active).

Regarding `CCc1cccc(CC)c1NC1=C(Cl)C(=O)c2ccccc2C1=O`, the growth inhibition in test [1] (setting [7]) was 99% (active); in test [1] (setting [8]), 99% (active); in test [1] (at 50.0 µM) it was -21.1%; in test [2] (setting [7]) it was 100% (active); in test [2] (setting [8]), 99% (active); in test [2] (at 50.0 µM), 5%. Also, the growth inhibition in test [3] (setting [7]) is 99% (active); in test [3] (setting [8]), 99% (active); in test [3] (at 50.0 µM), 14.5%; in test [4] (setting [7]), 95% (active); in test [4] (setting [8]), 98% (active); in test [4] (at 50.0 µM) it was -26.9%. Further, the growth inhibition in test [5] (setting [7]) is 99% (active); in test [5] (setting [8]), 98% (active); in test [5] (at 50.0 µM), 5.15%; in test [6] (setting [7]), 99% (active); in test [6] (setting [8]) it was 98% (active); in test [6] (at 50.0 µM), 19.1%.

`C[C@]12CC[C@H]3[C@@H](CCC4=CC(=O)CC[C@@]43C)[C@@H]1CC[C@@H]2O[Si](O[C@H]1CC[C@H]2[C@@H]3CCC4=CC(=O)CC[C@]4(C)[C@H]3CC[C@]12C)(O[C@H]1CC[C@H]2[C@@H]3CCC4=CC(=O)CC[C@]4(C)[C@H]3CC[C@]12C)c1ccccc1`: the growth inhibition in test [1] (setting [7]) was 5%; in test [1] (setting [8]) it was 59%; in test [1] (at 50.0 µM), 75.9% (active); in test [2] (setting [7]), 1%; in test [2] (setting [8]), 62%; in test [2] (at 50.0 µM) it was 89.9% (active). Further, the growth inhibition in test [3] (setting [7]) was -1%; in test [3] (setting [8]), 93% (active); in test [3] (at 50.0 µM) it was 97.5% (active); in test [4] (setting [7]), -6%; in test [4] (setting [8]) it was 33%; in test [4] (at 50.0 µM), 58.6%. Besides, the growth inhibition in test [5] (setting [7]) was 4%; in test [5] (setting [8]), 77% (active); in test [5] (at 50.0 µM) it was 81.5% (active); in test [6] (setting [7]) it was 1%; in test [6] (setting [8]), 84% (active); in test [6] (at 50.0 µM), 94.8% (active).

For `O=[N+]([O-])c1ccc(/C=N/O)s1`, the growth inhibition was -11% in test [1] (setting [7]); 99% (active) in test [1] (setting [8]); 99.5% (active) in test [1] (at 50.0 µM); 3% in test [2] (setting [7]); 100% (active) in test [2] (setting [8]); 99.7% (active) in test [2] (at 50.0 µM). Moreover, the growth inhibition in test [3] (setting [7]) was -7%; in test [3] (setting [8]), 99% (active); in test [3] (at 50.0 µM), 97.7% (active); in test [4] (setting [7]), 10%; in test [4] (setting [8]) it was 95% (active); in test [4] (at 50.0 µM) it was 99.2% (active). Further, the growth inhibition in test [5] (setting [7]) was -17%; in test [5] (setting [8]), 99% (active); in test [5] (at 50.0 µM), 99.7% (active); in test [6] (setting [7]), 12%; in test [6] (setting [8]), 99% (active); in test [6] (at 50.0 µM), 99.3% (active).

On to `COc1cccc(/C=C/C(C)=O)c1OC`, for which the growth inhibition was 2% in test [1] (setting [7]); 35% in test [1] (setting [8]); 76% (active) in test [1] (at 50.0 µM); 4% in test [2] (setting [7]); 8% in test [2] (setting [8]); 13.9% in test [2] (at 50.0 µM). The growth inhibition in test [3] (setting [7]) is -1%; in test [3] (setting [8]), 3%; in test [3] (at 50.0 µM), 24.5%; in test [4] (setting [7]), -4%; in test [4] (setting [8]), 4%; in test [4] (at 50.0 µM), 21.9%. The growth inhibition was -2% in test [5] (setting [7]); -1% in test [5] (setting [8]); 5.2% in test [5] (at 50.0 µM); -4% in test [6] (setting [7]); 7% in test [6] (setting [8]); 37.5% in test [6] (at 50.0 µM).

On to `CC(C)c1cc2c(cc1O)C[C@@]1(O)CCCC(C)(C)C1CC2` (some centres not stated), for which the growth inhibition in test [1] (setting [7]) is 8%; in test [1] (setting [8]) it was 97% (active); in test [1] (at 50.0 µM) it was 90.6% (active); in test [2] (setting [7]), 3%; in test [2] (setting [8]), 97% (active); in test [2] (at 50.0 µM), 92.3% (active). Besides, the growth inhibition in test [3] (setting [7]) was 3%; in test [3] (setting [8]), 92% (active); in test [3] (at 50.0 µM) it was 91.2% (active); in test [4] (setting [7]) it was -16%; in test [4] (setting [8]) it was 96% (active); in test [4] (at 50.0 µM), 90% (active). The growth inhibition in test [5] (setting [7]) is 7%; in test [5] (setting [8]) it was 96% (active); in test [5] (at 50.0 µM), 91.2% (active); in test [6] (setting [7]) it was 10%; in test [6] (setting [8]), 95% (active); in test [6] (at 50.0 µM) it was 90.2% (active).

On to `N#CC(O)C(Br)(Br)Br` (configuration not stated), for which the growth inhibition in test [1] (setting [7]) is -3%; in test [1] (setting [8]), 61%; in test [1] (at 50.0 µM), 82.7% (active); in test [2] (setting [7]) it was -3%; in test [2] (setting [8]), 38%; in test [2] (at 50.0 µM), 74.3% (active). For the same molecule, the growth inhibition in test [3] (setting [7]) is -4%; in test [3] (setting [8]), 46%; in test [3] (at 50.0 µM), 83.3% (active); in test [4] (setting [7]), 6%; in test [4] (setting [8]) it was 18%; in test [4] (at 50.0 µM) it was 21.9%. The growth inhibition was -1% in test [5] (setting [7]); 69% in test [5] (setting [8]); 84.7% (active) in test [5] (at 50.0 µM); 1% in test [6] (setting [7]); 72% (active) in test [6] (setting [8]); 86% (active) in test [6] (at 50.0 µM).

As for `ClC(Cl)(Cl)/C=C/c1cnc2ccccc2n1`, the growth inhibition was 2% in test [1] (setting [7]); 99% (active) in test [1] (setting [8]); 15.6% in test [1] (at 50.0 µM); 1% in test [2] (setting [7]); 99% (active) in test [2] (setting [8]); 5.95% in test [2] (at 50.0 µM). The growth inhibition in test [3] (setting [7]) was 1%; in test [3] (setting [8]) it was 99% (active); in test [3] (at 50.0 µM) it was 49.3%; in test [4] (setting [7]) it was -3%; in test [4] (setting [8]) it was 99% (active); in test [4] (at 50.0 µM) it was -2%. The growth inhibition was -3% in test [5] (setting [7]); 99% (active) in test [5] (setting [8]); 85.7% (active) in test [5] (at 50.0 µM); 3% in test [6] (setting [7]); 99% (active) in test [6] (setting [8]); 30.2% in test [6] (at 50.0 µM).

Consider `CN1CCN=C1c1ccc(NC(=O)Nc2ccc(NC(=O)Nc3ccc(C4=NCCN4C)cc3)cc2)cc1`, for which the growth inhibition in test [1] (setting [7]) is -1%; in test [1] (setting [8]), 80% (active); in test [1] (at 50.0 µM) it was 84.8% (active); in test [2] (setting [7]) it was -15%; in test [2] (setting [8]), 85% (active); in test [2] (at 50.0 µM), 86.5% (active). In addition, the growth inhibition in test [3] (setting [7]) is -15%; in test [3] (setting [8]), 74% (active); in test [3] (at 50.0 µM), 90% (active); in test [4] (setting [7]) it was -10%; in test [4] (setting [8]) it was 61%; in test [4] (at 50.0 µM), 50.8%. Moreover, the growth inhibition in test [5] (setting [7]) is -2%; in test [5] (setting [8]), 83% (active); in test [5] (at 50.0 µM), 92% (active); in test [6] (setting [7]), 1%; in test [6] (setting [8]), 83% (active); in test [6] (at 50.0 µM), 93.8% (active).
